CHOP inhibitor: inhibitors of CHOP promoter induction, primary screen, cell-based, unfolded protein response, luciferase reporter; inhibition, % at 10 µM; CHO-K1 CHOP-promoter luciferase, tunicamycin-induced, 15-18 h; 3.8% of 220,000 active;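 active = compounds that reduced the stress-induced luciferase reporter signal by more than about 70% of percent inhibition, limit read from the data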
L major viab: Leishmania major promastigote growth inhibition, primary screen; inhibition, % at 10 µM; 9% of 200,000 active; Leishmania major promastigotes, resazurin fluorescence viability; in the data active = inhibition above about 50%;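 note: promastigotes grown with compound for 44 hours at 28 °C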
WT yeast gro inh: growth inhibition of WT strain, primary screen, mitochondrial fusion inhibitor project, WT and mutant strains, chemical genetic | mitochondrial fusion phenotypic screen | inhibition, % at 10 µM | 2.1% of 190,000 active; in the data active = inhibition above about 58%; tested in S. cerevisiae
Arbovirus inh: antivirals against arbovirus infection, primary screen, cell-based, full library, 10K replicate subset; arbovirus infection cell-based antiviral screen; inhibition, % at 10 µM; 0.37% of 200,000 active; AID 1251, 2008; in the data active = inhibition above about 30%
Hits are given with their value. A selection: hits, their analogues and other compounds. The true share with any hit is near 12%.

For Cc1ccc(C(=O)NNC(=O)CSc2n[nH]c(-c3cccnc3)n2)cc1 the results were CHOP inhibitor inactive, L major viab inactive, WT yeast gro inh inactive and Arbovirus inh inactive.
Screening CN1CCN(CC(=O)Nc2nc(-c3ccccc3)cs2)CC1 returned CHOP inhibitor inactive, L major viab inactive, WT yeast gro inh inactive and Arbovirus inh inactive.
`CN(CCN1CCOCC1)Cc1nc(-c2cccs2)no1` gave CHOP inhibitor inactive, L major viab 73, WT yeast gro inh inactive and Arbovirus inh inactive.
`O=C(Nc1cccc(C(F)(F)F)c1)C(Sc1ncnc2ccccc12)c1ccccc1` (centres undefined) gave CHOP inhibitor 76, L major viab inactive, WT yeast gro inh inactive and Arbovirus inh inactive.
For COC(=O)[C@@H]1C[C@@]2(O)[C@H](O)[C@H](O)[C@H](O)C[C@H]2N1C/C=C/c1ccccc1 the results were CHOP inhibitor inactive.
For COc1ccccc1N1CCN(C(=S)Nc2ccc(S(=O)(=O)N3CCOCC3)cc2)CC1 the results were CHOP inhibitor inactive, L major viab 71, WT yeast gro inh inactive and Arbovirus inh inactive.
For CCN(CC)C(=O)c1ccc(COc2ccccc2Br)o1 the results were CHOP inhibitor inactive, L major viab 87.7, WT yeast gro inh inactive and Arbovirus inh inactive.
Cc1ccc(NC(=O)COC(=O)c2ccc3c(c2)OCO3)c(C)c1 was read as CHOP inhibitor inactive.
`Cc1cc2cc(CCNC(=O)c3ccc(Br)o3)c(=O)[nH]c2cc1C` gave CHOP inhibitor inactive, L major viab inactive, WT yeast gro inh 96 and Arbovirus inh inactive.
COc1ccc(C[C@H]2CN3C(=NC[C@@H]3C(C)C)N2CCNC(=O)c2ccc(C)c(Br)c2)cc1 was read as CHOP inhibitor inactive, L major viab 99, WT yeast gro inh inactive and Arbovirus inh inactive.
O=C(COC(=O)c1ccc2c(c1)C(=O)N(Cc1ccncc1)C2=O)Nc1cccc2ccccc12 was read as CHOP inhibitor inactive, L major viab inactive, WT yeast gro inh inactive and Arbovirus inh inactive.
`CC(C)OCCCNS(=O)(=O)c1ccc2ccccc2c1` gave CHOP inhibitor inactive, L major viab inactive, WT yeast gro inh inactive and Arbovirus inh inactive.
Screening CCCCN1C(=O)NC(NC(=O)c2ccco2)(C(F)(F)F)C1=O (centres undefined) returned CHOP inhibitor inactive, L major viab inactive, WT yeast gro inh inactive and Arbovirus inh inactive.
`CCOC(=O)C1CCN(C(=O)c2cc(C)n(C(C)(C)C)n2)CC1` gave CHOP inhibitor inactive.
CN(CC(=O)O)Cc1nc2ccccc2[nH]1 was read as CHOP inhibitor inactive, L major viab inactive, WT yeast gro inh inactive and Arbovirus inh inactive.
`CCn1cc(C(=O)Nc2ccc(OC)c(S(=O)(=O)N3CCCCC3)c2)c(=O)c2ccc(C)nc21` gave CHOP inhibitor inactive, L major viab 67.1, WT yeast gro inh inactive and Arbovirus inh inactive.
Screening CS(=O)(=O)N(CC(=O)NCc1ccccc1)Cc1ccc(Cl)cc1 returned CHOP inhibitor inactive, L major viab inactive, WT yeast gro inh inactive and Arbovirus inh inactive.
`Cc1ccc(/C=N/N2CCN(Cc3cccc4ccccc34)CC2)o1` gave CHOP inhibitor 72, L major viab inactive, WT yeast gro inh inactive and Arbovirus inh inactive.
`NC(=O)c1sc2nc3c(c(-c4ccco4)c2c1N)CCC3` gave CHOP inhibitor inactive, L major viab inactive, WT yeast gro inh inactive and Arbovirus inh inactive.
CCOC(=O)N1CCN(CC(O)COCc2ccc(Cl)cc2)CC1 (centres undefined) was read as CHOP inhibitor inactive, L major viab 93, WT yeast gro inh inactive and Arbovirus inh inactive.
CCOC(=O)c1sc(NC(=O)Nc2cccc(Cl)c2)cc1C was read as CHOP inhibitor inactive, L major viab inactive, WT yeast gro inh 67 and Arbovirus inh inactive.
Screening CCOc1c(Cl)cc(C(=O)Nc2ccccc2C(=O)O)cc1Cl returned CHOP inhibitor inactive, L major viab inactive, WT yeast gro inh inactive and Arbovirus inh 42.6.
Screening COCCn1c(=NC(=O)c2cc(Cl)sc2Cl)sc2cc(S(N)(=O)=O)ccc21 returned CHOP inhibitor 81.4, L major viab inactive, WT yeast gro inh inactive and Arbovirus inh inactive.
`OCCC1CN(Cc2ccon2)CCN1Cc1ccccc1` (centres undefined) gave CHOP inhibitor inactive, L major viab inactive, WT yeast gro inh inactive and Arbovirus inh inactive.
Cc1ccc(OCCCNCCO)c(Br)c1 was read as CHOP inhibitor inactive, L major viab 72.7, WT yeast gro inh inactive and Arbovirus inh inactive.
Screening CCCCCCCCCCOC(=O)C[N+](C)(C)C/C=C(/C)Cl returned CHOP inhibitor inactive, L major viab 100, WT yeast gro inh inactive and Arbovirus inh inactive.
CCOC(=O)c1cc(C(=O)c2cc(F)ccc2O)coc1=N was read as CHOP inhibitor inactive, L major viab inactive, WT yeast gro inh inactive and Arbovirus inh inactive.
Brc1ccc2[nH]c3c(N4CCc5ccccc5C4)ncnc3c2c1 was read as CHOP inhibitor inactive, L major viab inactive, WT yeast gro inh inactive and Arbovirus inh inactive.
`CCOC(=O)c1cnc2c(cnn2C)c1NCCCn1ccnc1` gave CHOP inhibitor inactive, L major viab inactive, WT yeast gro inh inactive and Arbovirus inh inactive.
For CCOC(=O)c1ccc(S(=O)(=O)Nc2ccc3cn[nH]c3c2)cc1 the results were CHOP inhibitor inactive, L major viab 68, WT yeast gro inh inactive and Arbovirus inh inactive.
`CSc1ccc(CN(C)C(C)C(=O)NCc2ccccc2)cc1` (centres undefined) gave CHOP inhibitor inactive, L major viab inactive, WT yeast gro inh inactive and Arbovirus inh inactive.
For CCN(CC)S(=O)(=O)c1cc(NS(=O)(=O)c2cc(Cl)ccc2Cl)ccc1C the results were CHOP inhibitor inactive, L major viab 51, WT yeast gro inh inactive and Arbovirus inh inactive.
For Cc1ccc(C(c2nnnn2C2CCCCC2)N2CCN3CCCC3C2)cc1 (centres undefined) the results were CHOP inhibitor inactive, L major viab inactive, WT yeast gro inh inactive and Arbovirus inh inactive.
N#Cc1ccccc1NC(=O)CNc1ccccc1N1CCCCC1 was read as CHOP inhibitor inactive, L major viab 71, WT yeast gro inh inactive and Arbovirus inh inactive.
For CCOC(=O)N1CCc2c(sc(NC(=O)c3ccc(S(=O)(=O)N4CCCC4)cc3)c2C#N)C1 the results were CHOP inhibitor inactive, L major viab 57, WT yeast gro inh inactive and Arbovirus inh inactive.
`Cn1c(NNC(=O)c2cccc3ccccc23)cc(=O)n(C)c1=O` gave CHOP inhibitor inactive, L major viab inactive, WT yeast gro inh inactive and Arbovirus inh inactive.
`Cc1cc(C(=O)OC(C)C(=O)Nc2nc(-c3ccccc3)cs2)c(C)o1` (centres undefined) gave CHOP inhibitor inactive, L major viab inactive, WT yeast gro inh inactive and Arbovirus inh inactive.
O=C(NCc1ccccn1)C1C2C=CC(C2)C1C(=O)Nc1ccc(F)cc1 (centres undefined) was read as CHOP inhibitor inactive, L major viab 76, WT yeast gro inh inactive and Arbovirus inh inactive.
Screening COc1ccc(C(C(=O)NC(C)(C)C)N(Cc2ccccc2)C(=O)CCC(=O)Nc2cc(C)on2)cc1 (centres undefined) returned CHOP inhibitor inactive, L major viab 95, WT yeast gro inh inactive and Arbovirus inh inactive.
Screening Cc1cc(C)nc(N2CCCC(C(=O)NCCc3ccccc3F)C2)n1 (centres undefined) returned CHOP inhibitor inactive, L major viab inactive, WT yeast gro inh inactive and Arbovirus inh inactive.
For Cc1cc(C(=O)CN2CCCCC2)c(C)n1-c1ccc(F)cc1 the results were CHOP inhibitor inactive, L major viab inactive, WT yeast gro inh inactive and Arbovirus inh inactive.
`Fc1ccc(N2Cc3ccsc3C=N2)cc1` gave CHOP inhibitor inactive, L major viab inactive, WT yeast gro inh inactive and Arbovirus inh inactive.
For C(=C\c1nc(N2CCCC2)c2ccccc2n1)/c1ccccc1 the results were CHOP inhibitor inactive, L major viab 71, WT yeast gro inh inactive and Arbovirus inh inactive.
